# Measurements as given in publication PMC7862700, “An all-to-all approach to the identification of sequence-specific readers for epigenetic DNA modifications on cytosine”.
# Columns and labels:
# Test in all cases: DAPPL (digital affinity profiling via proximity ligation, sequencing); 10 mM Tris-HCl pH 7.5, 50 mM NaCl, 1 mM DTT, 4% glycerol, room temperature, 30 min; GST-TFs on glutathione beads, 16-mer random dsDNA library, 0.1% formaldehyde crosslink after washing; high values mean tight binding
# FEV = biological target: T1, FEV (Homo sapiens, UniProt Q99581 1-238); details: protein: recombinant; tags: N-terminal GST; dsDNA, one strand shown
# T1 sequence: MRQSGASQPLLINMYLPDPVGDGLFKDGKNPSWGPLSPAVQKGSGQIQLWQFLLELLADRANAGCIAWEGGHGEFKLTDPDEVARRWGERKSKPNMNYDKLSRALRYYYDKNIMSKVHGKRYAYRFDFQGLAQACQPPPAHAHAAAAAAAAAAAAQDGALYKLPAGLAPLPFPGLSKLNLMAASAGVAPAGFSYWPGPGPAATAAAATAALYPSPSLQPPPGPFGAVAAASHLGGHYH
# Summary of the method: (§1)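 Human transcription factors carrying a GST fusion were produced in yeast, bound to glutathione beads, tagged with DNA barcodes and pooled together with a tag-only sample. Each pool was held with 200 nmole of a random double-stranded 16-mer DNA library in Tris/NaCl/DTT/glycerol buffer for 30 min at room temperature, then washed, crosslinked in 0.1% formaldehyde, proximity-ligated with BsaI/T4 ligase (1 h, 37 °C), PCR-amplified and sequenced on an Illumina NextSeq500. Binding signal is the read frequency of each hexamer for a given factor divided by its frequency in the tag-only sample.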
# ETV5 = ETV5 (Homo sapiens, UniProt P41161 1-510); details: protein: recombinant; tags: N-terminal GST; dsDNA, one strand shown
# ETV5, sequence (P41161 whole entry): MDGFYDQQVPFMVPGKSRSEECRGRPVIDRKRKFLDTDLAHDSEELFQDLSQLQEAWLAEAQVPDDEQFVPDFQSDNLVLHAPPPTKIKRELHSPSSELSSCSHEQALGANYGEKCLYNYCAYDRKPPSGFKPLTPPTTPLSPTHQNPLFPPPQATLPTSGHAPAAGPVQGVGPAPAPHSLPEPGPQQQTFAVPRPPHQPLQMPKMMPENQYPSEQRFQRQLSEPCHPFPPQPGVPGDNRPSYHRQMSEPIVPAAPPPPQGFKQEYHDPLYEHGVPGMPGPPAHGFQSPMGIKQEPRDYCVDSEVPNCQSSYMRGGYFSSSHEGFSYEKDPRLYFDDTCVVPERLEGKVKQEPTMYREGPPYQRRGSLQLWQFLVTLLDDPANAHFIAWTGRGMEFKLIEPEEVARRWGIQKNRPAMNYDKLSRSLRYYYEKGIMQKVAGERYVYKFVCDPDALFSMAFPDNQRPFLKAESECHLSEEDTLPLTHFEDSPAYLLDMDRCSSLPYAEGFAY
# Summary of the method: as §1
# HSF1 = HSF1 (Homo sapiens, UniProt Q00613 1-529); details: protein: recombinant; tags: N-terminal GST; chain copies: 3; dsDNA, one strand shown
# HSF1, sequence (Q00613 whole entry): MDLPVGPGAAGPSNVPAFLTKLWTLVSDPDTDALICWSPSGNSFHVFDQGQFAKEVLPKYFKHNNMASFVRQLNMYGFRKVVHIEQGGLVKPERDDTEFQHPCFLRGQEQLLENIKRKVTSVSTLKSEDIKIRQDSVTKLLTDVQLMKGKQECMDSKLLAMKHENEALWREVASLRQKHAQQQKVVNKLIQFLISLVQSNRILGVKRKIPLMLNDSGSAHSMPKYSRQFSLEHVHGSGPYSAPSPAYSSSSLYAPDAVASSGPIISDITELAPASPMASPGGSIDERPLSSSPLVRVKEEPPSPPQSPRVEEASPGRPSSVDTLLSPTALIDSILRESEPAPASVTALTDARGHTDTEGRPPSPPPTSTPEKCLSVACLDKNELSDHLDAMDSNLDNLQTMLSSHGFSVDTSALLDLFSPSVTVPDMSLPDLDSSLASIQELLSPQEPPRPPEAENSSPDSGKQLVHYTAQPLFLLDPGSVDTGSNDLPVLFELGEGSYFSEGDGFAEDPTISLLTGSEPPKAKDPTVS
# Summary of the method: as §1
# SPIC = biological target: T2, SPIC (Homo sapiens, UniProt Q8N5J4 1-248); details: protein: recombinant; tags: N-terminal GST; dsDNA, one strand shown
# T2 sequence: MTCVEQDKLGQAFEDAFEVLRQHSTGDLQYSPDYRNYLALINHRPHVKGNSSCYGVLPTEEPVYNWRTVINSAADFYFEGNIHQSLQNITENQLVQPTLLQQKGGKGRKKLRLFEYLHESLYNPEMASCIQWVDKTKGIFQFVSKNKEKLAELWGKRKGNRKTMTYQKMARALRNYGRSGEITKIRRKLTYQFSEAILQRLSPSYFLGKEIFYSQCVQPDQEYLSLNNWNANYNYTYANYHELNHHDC
# Summary of the method: as §1
# ELF4 = ELF4 (Homo sapiens, UniProt Q99607 1-663); details: protein: recombinant; tags: N-terminal GST; dsDNA, one strand shown
# ELF4, sequence (Q99607 whole entry): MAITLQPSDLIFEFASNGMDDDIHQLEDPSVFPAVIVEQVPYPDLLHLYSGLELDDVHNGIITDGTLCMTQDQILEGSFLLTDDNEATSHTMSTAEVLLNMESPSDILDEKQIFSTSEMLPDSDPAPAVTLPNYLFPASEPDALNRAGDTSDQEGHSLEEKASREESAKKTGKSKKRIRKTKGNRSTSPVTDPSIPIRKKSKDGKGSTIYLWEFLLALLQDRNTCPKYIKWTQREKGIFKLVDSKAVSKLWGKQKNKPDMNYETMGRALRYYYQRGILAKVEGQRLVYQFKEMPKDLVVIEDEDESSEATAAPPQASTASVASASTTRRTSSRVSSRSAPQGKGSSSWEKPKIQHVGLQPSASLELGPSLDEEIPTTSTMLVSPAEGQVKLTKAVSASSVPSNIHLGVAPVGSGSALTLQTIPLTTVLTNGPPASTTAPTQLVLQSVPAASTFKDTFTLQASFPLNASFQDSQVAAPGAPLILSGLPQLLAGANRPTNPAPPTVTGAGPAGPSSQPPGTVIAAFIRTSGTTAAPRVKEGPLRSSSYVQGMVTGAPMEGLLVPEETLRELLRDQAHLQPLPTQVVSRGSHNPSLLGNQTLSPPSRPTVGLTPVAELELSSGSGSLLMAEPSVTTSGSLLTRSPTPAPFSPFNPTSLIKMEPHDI
# Summary of the method: as §1
# ELK4 = biological target: T3, ELK4 (Homo sapiens, UniProt P28324-2 1-405); details: protein: recombinant; tags: N-terminal GST; dsDNA, one strand shown
# T3 sequence: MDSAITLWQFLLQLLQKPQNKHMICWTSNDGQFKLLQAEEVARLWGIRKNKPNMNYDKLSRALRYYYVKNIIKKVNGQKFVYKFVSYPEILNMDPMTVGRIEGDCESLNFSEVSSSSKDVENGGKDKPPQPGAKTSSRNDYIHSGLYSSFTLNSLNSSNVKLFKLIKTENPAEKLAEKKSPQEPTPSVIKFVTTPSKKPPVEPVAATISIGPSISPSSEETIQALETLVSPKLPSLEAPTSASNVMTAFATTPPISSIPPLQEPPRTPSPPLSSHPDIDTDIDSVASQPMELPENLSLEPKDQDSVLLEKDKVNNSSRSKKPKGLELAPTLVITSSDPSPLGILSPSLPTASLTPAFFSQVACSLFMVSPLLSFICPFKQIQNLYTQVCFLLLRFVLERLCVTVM
# Summary of the method: as §1
# ETV2 = biological target: T4, ETV2 (Homo sapiens, UniProt O00321 1-342); details: protein: recombinant; tags: N-terminal GST; dsDNA, one strand shown
# T4 sequence: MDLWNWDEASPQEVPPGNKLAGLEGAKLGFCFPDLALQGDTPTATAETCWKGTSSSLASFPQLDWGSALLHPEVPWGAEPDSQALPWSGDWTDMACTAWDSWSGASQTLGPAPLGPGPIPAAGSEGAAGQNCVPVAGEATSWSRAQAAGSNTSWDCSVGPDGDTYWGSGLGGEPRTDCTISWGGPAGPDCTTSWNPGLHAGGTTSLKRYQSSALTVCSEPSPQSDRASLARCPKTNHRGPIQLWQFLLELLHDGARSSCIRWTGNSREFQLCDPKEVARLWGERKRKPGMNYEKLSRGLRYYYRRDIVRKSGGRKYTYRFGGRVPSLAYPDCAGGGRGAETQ
# Summary of the method: as §1
# ELF3 = biological target: T5, ELF3 (Homo sapiens, UniProt P78545 1-371); details: protein: recombinant; tags: N-terminal GST; dsDNA, one strand shown
# T5 sequence: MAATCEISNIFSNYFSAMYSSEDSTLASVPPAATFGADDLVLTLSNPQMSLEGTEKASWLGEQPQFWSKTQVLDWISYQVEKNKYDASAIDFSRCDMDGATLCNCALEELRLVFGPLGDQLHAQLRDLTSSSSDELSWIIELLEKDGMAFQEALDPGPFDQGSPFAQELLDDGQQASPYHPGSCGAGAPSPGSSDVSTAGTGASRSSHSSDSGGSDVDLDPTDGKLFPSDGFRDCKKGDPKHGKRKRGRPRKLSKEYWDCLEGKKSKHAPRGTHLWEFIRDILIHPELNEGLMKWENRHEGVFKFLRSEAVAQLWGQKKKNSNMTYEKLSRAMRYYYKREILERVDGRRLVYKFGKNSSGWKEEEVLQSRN
# Summary of the method: as §1
# CRX = CRX (Homo sapiens, UniProt O43186 1-299); details: protein: recombinant; tags: N-terminal GST; dsDNA, one strand shown
# CRX, sequence (O43186 whole entry): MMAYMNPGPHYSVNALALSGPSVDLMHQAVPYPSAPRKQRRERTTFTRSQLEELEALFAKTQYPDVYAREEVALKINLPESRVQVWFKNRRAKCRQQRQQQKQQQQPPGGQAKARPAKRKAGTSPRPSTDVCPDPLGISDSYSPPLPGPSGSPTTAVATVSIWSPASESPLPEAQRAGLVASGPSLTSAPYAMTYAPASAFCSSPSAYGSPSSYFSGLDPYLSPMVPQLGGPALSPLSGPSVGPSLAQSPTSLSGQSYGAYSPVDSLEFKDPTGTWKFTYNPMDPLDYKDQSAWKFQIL
# Summary of the method: as §1
# ETV1 = ETV1 (Homo sapiens, UniProt P50549 1-477); details: protein: recombinant; tags: N-terminal GST; dsDNA, one strand shown
# ETV1, sequence (P50549 whole entry): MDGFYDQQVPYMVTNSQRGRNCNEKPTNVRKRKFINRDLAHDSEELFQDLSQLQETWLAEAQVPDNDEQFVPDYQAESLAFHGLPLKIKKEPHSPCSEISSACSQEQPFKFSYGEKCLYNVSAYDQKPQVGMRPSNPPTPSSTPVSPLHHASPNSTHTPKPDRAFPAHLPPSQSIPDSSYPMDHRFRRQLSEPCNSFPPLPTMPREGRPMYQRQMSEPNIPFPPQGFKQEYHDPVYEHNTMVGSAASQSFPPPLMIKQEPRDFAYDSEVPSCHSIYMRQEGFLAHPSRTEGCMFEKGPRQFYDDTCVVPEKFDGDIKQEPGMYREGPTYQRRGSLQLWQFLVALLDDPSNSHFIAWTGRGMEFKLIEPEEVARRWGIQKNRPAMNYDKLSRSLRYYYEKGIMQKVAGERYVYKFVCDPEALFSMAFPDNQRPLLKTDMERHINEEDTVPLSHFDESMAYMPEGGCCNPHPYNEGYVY
# Summary of the method: as §1
Sequence,binding signal (FEV),binding signal (ETV5),binding signal (HSF1),binding signal (SPIC),binding signal (ELF4),binding signal (ELK4),binding signal (ETV2),binding signal (ELF3),binding signal (CRX),binding signal (ETV1)
TCACGT,"1.19 fold enrichment (6-mer frequency, TF over GST control)","1.24 fold enrichment (6-mer frequency, TF over GST control)","1.13 fold enrichment (6-mer frequency, TF over GST control)","1.19 fold enrichment (6-mer frequency, TF over GST control)","1.23 fold enrichment (6-mer frequency, TF over GST control)","1.27 fold enrichment (6-mer frequency, TF over GST control)","1.02 fold enrichment (6-mer frequency, TF over GST control)","1.01 fold enrichment (6-mer frequency, TF over GST control)","1.15 fold enrichment (6-mer frequency, TF over GST control)","1.26 fold enrichment (6-mer frequency, TF over GST control)"
TCTCTG,"1.53 fold enrichment (6-mer frequency, TF over GST control)","1.43 fold enrichment (6-mer frequency, TF over GST control)","1.73 fold enrichment (6-mer frequency, TF over GST control)","1.59 fold enrichment (6-mer frequency, TF over GST control)","1.58 fold enrichment (6-mer frequency, TF over GST control)","1.69 fold enrichment (6-mer frequency, TF over GST control)","1.45 fold enrichment (6-mer frequency, TF over GST control)","1.37 fold enrichment (6-mer frequency, TF over GST control)","1.49 fold enrichment (6-mer frequency, TF over GST control)","1.46 fold enrichment (6-mer frequency, TF over GST control)"
TCCTAG,"1.19 fold enrichment (6-mer frequency, TF over GST control)","1.33 fold enrichment (6-mer frequency, TF over GST control)","1.45 fold enrichment (6-mer frequency, TF over GST control)","1.2 fold enrichment (6-mer frequency, TF over GST control)","1.29 fold enrichment (6-mer frequency, TF over GST control)","1.24 fold enrichment (6-mer frequency, TF over GST control)","1.23 fold enrichment (6-mer frequency, TF over GST control)","1.2 fold enrichment (6-mer frequency, TF over GST control)","1.29 fold enrichment (6-mer frequency, TF over GST control)","1.41 fold enrichment (6-mer frequency, TF over GST control)"
CTTGGT,"1.33 fold enrichment (6-mer frequency, TF over GST control)","1.46 fold enrichment (6-mer frequency, TF over GST control)","1.18 fold enrichment (6-mer frequency, TF over GST control)","1.61 fold enrichment (6-mer frequency, TF over GST control)","1.58 fold enrichment (6-mer frequency, TF over GST control)","1.53 fold enrichment (6-mer frequency, TF over GST control)","1.53 fold enrichment (6-mer frequency, TF over GST control)","1.51 fold enrichment (6-mer frequency, TF over GST control)","1.21 fold enrichment (6-mer frequency, TF over GST control)","1.53 fold enrichment (6-mer frequency, TF over GST control)"
CTGCAA,"1.29 fold enrichment (6-mer frequency, TF over GST control)","1.3 fold enrichment (6-mer frequency, TF over GST control)","1.14 fold enrichment (6-mer frequency, TF over GST control)","1.2 fold enrichment (6-mer frequency, TF over GST control)","1.23 fold enrichment (6-mer frequency, TF over GST control)","1.32 fold enrichment (6-mer frequency, TF over GST control)","1.07 fold enrichment (6-mer frequency, TF over GST control)","1.4 fold enrichment (6-mer frequency, TF over GST control)","1.05 fold enrichment (6-mer frequency, TF over GST control)","1.24 fold enrichment (6-mer frequency, TF over GST control)"
TTTTGT,"1.33 fold enrichment (6-mer frequency, TF over GST control)","1.31 fold enrichment (6-mer frequency, TF over GST control)","1.27 fold enrichment (6-mer frequency, TF over GST control)","1.2 fold enrichment (6-mer frequency, TF over GST control)","1.41 fold enrichment (6-mer frequency, TF over GST control)","1.36 fold enrichment (6-mer frequency, TF over GST control)","1.28 fold enrichment (6-mer frequency, TF over GST control)","1.43 fold enrichment (6-mer frequency, TF over GST control)","1.42 fold enrichment (6-mer frequency, TF over GST control)","1.32 fold enrichment (6-mer frequency, TF over GST control)"
ATATCG,"1.1 fold enrichment (6-mer frequency, TF over GST control)","1.16 fold enrichment (6-mer frequency, TF over GST control)","1.14 fold enrichment (6-mer frequency, TF over GST control)","1.07 fold enrichment (6-mer frequency, TF over GST control)","1.22 fold enrichment (6-mer frequency, TF over GST control)","1.21 fold enrichment (6-mer frequency, TF over GST control)","1.18 fold enrichment (6-mer frequency, TF over GST control)","1.02 fold enrichment (6-mer frequency, TF over GST control)","1.07 fold enrichment (6-mer frequency, TF over GST control)","1.22 fold enrichment (6-mer frequency, TF over GST control)"
CATCTT,"1.16 fold enrichment (6-mer frequency, TF over GST control)","1.21 fold enrichment (6-mer frequency, TF over GST control)","1.17 fold enrichment (6-mer frequency, TF over GST control)","1.11 fold enrichment (6-mer frequency, TF over GST control)","1.12 fold enrichment (6-mer frequency, TF over GST control)","1.31 fold enrichment (6-mer frequency, TF over GST control)","1.29 fold enrichment (6-mer frequency, TF over GST control)","1.23 fold enrichment (6-mer frequency, TF over GST control)","1.33 fold enrichment (6-mer frequency, TF over GST control)","1.24 fold enrichment (6-mer frequency, TF over GST control)"
